Experimental data: PubChem BioAssay AID602296 (Broad Institute, 2012)
Among all 2,000 compounds or so, about 190 (9.5%) were called active. Inconclusive results (about 14%) are left out.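 The calls were made as follows: active = fitted activation curve crossing 40% at a concentration no higher than the sample's top valid tested dose; inconclusive = flat fitted curve at 30% to 70% activation, or poor curve fit; inactive = signal decrease, flat curve within 30%, or the rest.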 Only a sample is shown.

assay: sustained heat shock response element induction – cell-based, mouse, luciferase, cherry-pick, dose, confirmation (AID 602296); details: NIH3T3-HGL HSF-1 response element luciferase, 48 h; series mostly up to 26 µM;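 also: test compounds applied by themselves with no MG132 co-treatment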

outcome, inactive:
CC12CCC(=O)N1C(C(=O)Nc1cccc3ccccc13)CS2 (configuration not stated)
COc1ccc(CNCC(O)COc2ccc(C(C)(C)c3ccccc3)cc2)cc1 (configuration not stated)
COc1ccc(Cl)cc1NC(=O)CCc1nc(-c2ccccc2F)no1
Cc1ccc(-c2ccc(=O)[nH]n2)cc1
c1ccc(Cn2nnnc2C(c2cccs2)N2CCc3ccccc3C2)cc1 (configuration not stated)
COc1ccc(N/C=C(\C=C\C#N)S(=O)(=O)c2ccccc2)cc1
Cc1cccc(NC(=S)N(CCN(C)C)C(C)c2cccnc2)c1 (configuration not stated)
COCCOC(=O)C1=C(C)NC(C)=C(C(=O)OCCOC)C1/C=C/c1ccccc1OC
COc1ccc(C(=O)COC(=O)c2cccnc2SC)cc1
CCOc1ccc(S(=O)(=O)NNC(=S)Nc2ccc(Br)cc2)cc1
CCOC(=O)c1c(NC(C)=O)sc2c1CCC(C=NCCCN(CC)CC)=C2Sc1ccccc1
O=C(c1ccc(Br)cc1)N1CCCC(c2nc(-c3cccs3)no2)C1 (configuration not stated)
Cc1[nH]c2ccccc2c1CN1CCN(c2ccccn2)CC1
CCOc1ccc(NC(=O)C2CC(=O)N3CCCN=C3S2)cc1 (configuration not stated)
CCOC(=O)c1nnc(-c2ccccc2)nc1Sc1ccccc1Cl
CCC(NC(=O)/C(=C\c1ccc2c(c1)OCO2)NC(C)=O)C(=O)O (configuration not stated)
Cc1cc(NC(=O)CSc2nc3c(cc2C#N)CCC3)no1
Cc1nonc1C1CCCN1Cc1cn[nH]c1-c1ccc(-c2ccccc2)cc1 (configuration not stated)
Cc1ccc2c(CN3CCN(S(=O)(=O)/C=C/c4ccccc4)CC3)cc(=O)oc2c1
O=C1C2CCCCC2C(=O)N1Cc1ccccc1 (configuration not stated)
CC(C)C(C)N(Cc1ccc(C(=O)O)cc1)C(=O)c1ccc2ccccc2n1 (configuration not stated)
O=C(Nc1ccn(Cc2ccccc2F)n1)c1ccc(COc2ccc(Cl)cc2Cl)o1
Cn1c(CN2CCN(c3ccc(Cl)cc3)CC2)nc2ccccc21
Brc1ccc(CSc2nnc(-c3ccccn3)n2Cc2ccco2)cc1
CSc1nc(S(=O)(=O)c2ccc(C)cc2)c(Cl)s1
COc1ccc(CCNCc2cc(C)n(-c3ccc(OC)cc3)c2C)cc1
Cc1cc(C(=O)N/N=C/c2ccc([N+](=O)[O-])s2)c2ccccc2n1
Clc1ccc(-n2cc(COCc3ccccc3)nn2)cc1
COc1ccc(Cl)cc1N(CC(=O)Nc1ccccc1SC)S(C)(=O)=O
COc1ccc(OC)c(S(=O)(=O)Nc2ccccc2O)c1
CCOC(=O)/C=C/C(=O)OCC(=O)NC(c1ccccc1)c1ccccc1
Cc1onc(-c2ccccc2)c1C(=O)N/N=C/c1cccc(O)c1
C=CCc1ccc(OCC(O)CO)c(OC)c1 (configuration not stated)
NC(=O)c1ccc(NC(=O)CC23CC4CC(CC(Br)(C4)C2)C3)cc1
Cc1cccn2c(=O)nc(SCC(=O)N3N=C(c4cccs4)CC3c3ccc(F)cc3)nc12 (configuration not stated)
O=C(NNc1c(F)c(F)cc(F)c1F)c1ccc(Cl)nc1
CCOc1ccc(CN(C)CC(O)COC(c2ccc(OC)cc2)c2ccc(OC)cc2)cc1 (configuration not stated)
O=C(/C(=N/N=C/c1ccc(O)c(O)c1)c1ccccc1)c1ccccc1
Cc1ccc(Cl)c2c1=NC(=O)C=2c1[nH]c(=S)[nH]c1O
Cc1ccc(N(Cc2ccc(C(=O)Nc3ccccc3C(=O)NCc3ccco3)cc2)S(C)(=O)=O)cc1C
CC(C)=C1C2CCC1C1C(=O)N(c3nc(-c4ccccc4)c(C)s3)C(=O)C21 (configuration not stated)
COc1ccc(CCNC(=O)C2CCCN(Cc3nc(-c4ccccc4C)oc3C)C2)cc1OC (configuration not stated)
O=C1[C@@H]2Cc3c([nH]c4ccccc34)C(c3ccc([N+](=O)[O-])cc3)N2C(=O)CN1C1CC1 (some centres not stated)
CC(=O)c1ccc(N=C2C(=O)Nc3ccccc32)cc1
Cc1ccc(-c2[nH]c3ccccc3c2C(C[N+](=O)[O-])c2ccco2)cc1 (configuration not stated)
Cc1cc(Sc2nnc(N)s2)c2ccccc2n1
COC(=O)Nc1ccc(S(=O)(=O)N2CCC(C(=O)N3CCCC(C)C3)CC2)cc1 (configuration not stated)
CC12CN(C(=S)Nc3ccccc3)CC(C)(CN(C(=S)Nc3ccccc3)C1)C2=O
COc1ccccc1C(=O)NCCCNC(=O)c1ccccn1
NCCCCCc1nnc(SC/C=C/c2ccccc2)o1
COc1cc(-c2nnc(SC/C=C/c3ccccc3)n2N)cc(OC)c1OC
COc1cccc(-c2c(C(=O)N/N=C(\C)c3ccc(Cl)s3)nnn2-c2nonc2N)c1
C=C(C)Cn1c(SCC(=O)O)nnc1-c1ccc(OC)cc1
CC(=O)COc1cccc2ccc(/C=C/c3ccc(Br)s3)nc12
Cc1[nH]n(-c2ccccc2)c(=O)c1C(C[N+](=O)[O-])c1ccc(F)cc1 (configuration not stated)
C=CCn1c(C2CCCCC2)n[nH]c1=S
S=c1[nH]nc(-c2cc(-c3ccccc3)n[nH]2)n1/N=C/C(Br)=C/c1ccccc1
COc1ccc2cc(S(=O)(=O)N3CCCCC3)ccc2c1S(=O)(=O)N1CCCCC1
CCOC(=O)COc1ccc(/C=C2/SC(=Nc3ccccc3)N(Cc3cccnc3)C2=O)cc1OC
CCCCc1nnc(NC(=O)C(C)Sc2nc(C)cc(=O)[nH]2)s1 (configuration not stated)
CCn1c(CNC(C)=O)nnc1SCC(=O)c1ccc(Br)cc1
COc1ccc(C(CCNCc2ccccc2)c2ccc(F)cc2)cc1 (configuration not stated)
Nc1cnn(Cc2ccc(F)cc2)c1
CC1=CC(C)(C)Nc2ccc(OC(=O)C(Cc3ccccc3)N3C(=O)c4ccccc4C3=O)cc21 (configuration not stated)
CCOc1ncccc1C(=O)N(C)CC1COc2ccccc2O1 (configuration not stated)
O=C(CCCN1C(=O)c2cccc3cccc(c23)C1=O)Nc1ccon1
CCN(CC)CCOc1ccc(/C(=C(/Cl)c2ccccc2)c2ccccc2)cc1
CCCCN(C)C(=O)C1CCC(CNS(=O)(=O)c2ccc3c(c2)CC(C)N3C(=O)C2CC2)CC1 (configuration not stated)
Brc1ccc2c(c1)C(c1cccnc1)=NNC(c1cccs1)=N2
Cc1ccc(-n2c(C)cc(C(=O)COc3c(CO)cc(F)cc3CO)c2C)cc1C
Cc1c(NC(=O)CSc2nnc3c4ccccc4n(CCc4ccccc4)c3n2)c(=O)n(-c2ccccc2)n1C
CC(=O)Nc1ccc(N2C(=O)C3C4CC(=O)C(c5ccccc54)C3C2=O)cc1 (configuration not stated)
O=c1[nH]c(CSc2ccccn2)nc2c1oc1ccccc12
C=CCn1c(COc2ccc(CC)cc2)nnc1SC/C(O)=C(\C#N)c1nc2ccccc2[nH]1
O=C(CSC1=NCCN1)Nc1cccc(C(F)(F)F)c1
S=C(NCCSCc1ccc(Cl)c(Cl)c1)Nc1ccccc1
CC1(C)CC(=O)C2=C(C1)N1C(=C(C#N)C2c2ccc(Cl)cc2)N=C(N)c2ccccc21 (configuration not stated)
O=C(CNS(=O)(=O)c1ccc(Br)s1)NCc1ccccc1
Cc1ccc(CNC(=O)Cn2ccc3ccccc3c2=O)o1
CNC(=O)N(O)C1N(/N=C/c2c(F)cccc2Cl)C(=S)SC1(C)C (configuration not stated)
FC(F)(F)c1ccc(Sc2nnc(-c3cccs3)n2CC2CCCO2)nc1 (configuration not stated)
Clc1ccc(CCNc2nc3ccccc3n3nnnc23)cc1
O=C(Nc1cccc(Cl)c1)N1CCC(CO)(CCOc2ccccc2)CC1
COc1ccc(/C=C/C(=O)c2ccc(O)cc2)cc1COc1ccc(F)cc1
Oc1cc(-c2ccccc2)c2ccccc2c1
Cc1nc2cc3nc(C(F)(F)F)[nH]c3cc2[nH]1
COc1ccccc1CCC(=O)OCC(=O)Nc1c(Br)cc(C)cc1Br
O=C(NCCc1ccc(O)c(O)c1)C1COc2ccccc2O1 (configuration not stated)
CC(NC(=O)c1ccc(C(C)(C)C)cc1)C(c1cccs1)N1CCOCC1 (configuration not stated)
CCNC(=O)C(=O)NCc1ccncc1
CCn1cnc2c1c(=O)n(Cc1nnc3n1-c1ccccc1SC3)c(=O)n2Cc1ccccc1
N#Cc1cc(Cl)c(NCC2CCCO2)cc1C#N (configuration not stated)
Cc1ccc(S(=O)(=O)NNC(=O)c2sc3nc(C)cc(C)c3c2-n2cccc2)cc1
Clc1ccc(CO/N=C/c2c(-c3ccccc3)nc3n2CCS3)c(Cl)c1
Cc1ccc(-c2nc3ccccc3[nH]2)cc1NC(=O)c1ccc2c(c1)OCO2
COc1cccc(NC=C2C(=O)OC3(CCCCC3)OC2=O)c1
Cc1sc2nc(CSc3cccc(C(F)(F)F)c3)[nH]c(=O)c2c1C
COc1ccc(N2C(=O)CC(Sc3nnnn3-c3ccc(F)cc3)C2=O)cc1 (configuration not stated)
CC(C(=O)Nc1ccccc1Br)N1c2cccc3cccc(c23)S1(=O)=O (configuration not stated)
CC(=O)c1ccc(N2CCN(C(=O)c3n[nH]c4ccccc34)CC2)cc1
Cc1ccc(C(=O)Cn2nnc(-c3ccccc3-n3cnnn3)n2)cc1
COc1ccccc1NC(=O)C1=C(C)NC2=C(C(=O)CC(c3ccc(OC)c(OC)c3)C2)C1c1coc2ccccc2c1=O (configuration not stated)
Cc1ccc(S(=O)(=O)N(C)c2ccc(C)c([N+](=O)[O-])c2)cc1
CCOC(=O)C1=C(C)Nc2nc3ccccc3n2C1c1ccncc1 (configuration not stated)
COc1ccc(NC(=O)C(NCC(C)C)c2ccccc2)cc1Cl (configuration not stated)
O=S(=O)(c1ccc(-n2cnnn2)cc1)N1CCNCC1
CCCCCCCCCCCC(=O)c1c(O)cccc1O
